Results on 86 sequences are retold here after the supplement of paper PMC3334620.

The full ranking holds about 33,000 sequences; the median of “E-score (-0.5 to 0.5)” is about -0.056, and the highest 2% start at about 0.38. The sample as a whole holds a higher share of the highest values than the screen did.

The target of this test is Stb4 (UniProt P50104). The test can be described thus: PBM E-score (8-mer binding enrichment) (E-score (-0.5 to 0.5)); higher = stronger / more preferred TF binding. The note with it: protein concentration: 200 nM; construct: GST-DNA-binding domain. In short, it runs like this: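 Masliner-normalised scans of fluorescent anti-GST signal were the basis for scoring. That signal came from GST-tagged yeast transcription factors applied at about 100-200 nM to double-stranded universal all-10-mer Agilent arrays on fresh or once-stripped slides. Each ungapped eight-base word, pooled with its reverse complement, received an E-score from the Universal PBM Analysis Suite.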
Chain of UniProt P50104 (P50104 whole entry, the tested form may be a part): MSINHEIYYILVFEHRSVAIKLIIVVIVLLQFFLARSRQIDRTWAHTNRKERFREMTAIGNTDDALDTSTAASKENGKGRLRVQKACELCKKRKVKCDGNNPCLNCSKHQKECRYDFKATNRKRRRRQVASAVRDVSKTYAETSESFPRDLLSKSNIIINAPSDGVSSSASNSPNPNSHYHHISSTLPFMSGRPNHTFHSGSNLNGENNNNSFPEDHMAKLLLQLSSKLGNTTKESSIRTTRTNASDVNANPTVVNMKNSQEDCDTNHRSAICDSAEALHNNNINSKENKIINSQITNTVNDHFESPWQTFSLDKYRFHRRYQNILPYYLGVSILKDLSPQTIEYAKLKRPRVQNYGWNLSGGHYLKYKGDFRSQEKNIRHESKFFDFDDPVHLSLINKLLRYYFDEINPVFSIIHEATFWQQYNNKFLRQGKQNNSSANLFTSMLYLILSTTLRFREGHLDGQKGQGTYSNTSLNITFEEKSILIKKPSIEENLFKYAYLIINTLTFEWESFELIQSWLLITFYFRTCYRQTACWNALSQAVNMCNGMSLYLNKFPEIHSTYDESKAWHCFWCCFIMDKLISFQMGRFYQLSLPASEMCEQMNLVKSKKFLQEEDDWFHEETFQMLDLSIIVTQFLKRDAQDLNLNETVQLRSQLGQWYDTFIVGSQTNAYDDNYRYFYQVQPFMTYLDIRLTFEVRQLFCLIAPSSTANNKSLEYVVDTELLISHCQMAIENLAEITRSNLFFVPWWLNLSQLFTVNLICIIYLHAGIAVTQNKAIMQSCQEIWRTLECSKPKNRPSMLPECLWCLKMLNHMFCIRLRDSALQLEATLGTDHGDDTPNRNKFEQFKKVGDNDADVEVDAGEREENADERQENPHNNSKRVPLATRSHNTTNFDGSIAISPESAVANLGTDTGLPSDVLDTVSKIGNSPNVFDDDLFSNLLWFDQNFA
For GTCAGCTA, the “PBM E-score” value is -0.259.
For CCGGATGA the value was 0.366; for ACCGCTTG, -0.0825; for CCGAAGAG, 0.417.
Regarding AGATTTAG, the “PBM E-score” value is -0.0774.
Regarding CGCCGGAG, the “PBM E-score” value was 0.168.
With AGCCCGAC the figure was 0.0817; with ATGACCCA, -0.283.
As to CAATCCGC, the “PBM E-score” value was 0.191.
AGGATCCG: the “PBM E-score” value is 0.395.
Take CCCGGGTC: the “PBM E-score” value is 0.32.
As for CCCTTCGA, the “PBM E-score” value amounted to -0.0805.
With ATGGGTGG, the “PBM E-score” value was -0.0789.
For the sequence CTCCCCGA, the “PBM E-score” value is 0.282.
Take ACCCGACT: the “PBM E-score” value is 0.33.
For ACATAGAG the value was -0.166.
With AGTAAAAC, the “PBM E-score” value was -0.181.
In the case of ATACCCGA, the “PBM E-score” value was 0.476.
Regarding AGTTCCCC, the “PBM E-score” value was 0.138.
On to GTCTGCTA, for which the “PBM E-score” value amounted to -0.0233.
CGCATCCG: the “PBM E-score” value was found to be 0.408.
Consider ATCGGCGG, for which the “PBM E-score” value was 0.327.
For CCTCGAAA the value was -0.27; for AATTCCGG, 0.358; for AGGTACCG, 0.254.
In the case of GGGAAGTA, the “PBM E-score” value was determined as 0.184.
As for ACGAGTTC, the “PBM E-score” value was -0.00258.
With GTCCTGAA, the “PBM E-score” value is -0.197.
For the sequence CATCCGGA, the “PBM E-score” value turned out to be 0.406.
With CTTCGGTC the figure was 0.234.
As for GGCTATAA, the “PBM E-score” value is 0.104.
With GATTGAGA the figure was -0.0336.
For the sequence AGGTGGGG, the “PBM E-score” value is -0.0596.
With AGGTTCGA the figure was -0.0841.
For GCGTCTGA, the “PBM E-score” value is -0.15.
For AATGCCGG the value was 0.313; for CCGGATCA, 0.383; for CGACTTGA, -0.0925.
For GCGCATTA, the “PBM E-score” value is 0.00939.
In the case of CCTTTGTC, the “PBM E-score” value stood at -0.141.
With ATCCTCGC, the “PBM E-score” value was -0.0124.
In the case of CACCGCAA, the “PBM E-score” value is 0.0924.
With CAAAGCAA the figure was -0.0355.
For the sequence CCGGTATA, the “PBM E-score” value was 0.214.
Regarding CGGCTAAA, the “PBM E-score” value is 0.388.
Regarding GTCGTGAA, the “PBM E-score” value is -0.19.
With ACTCGGCA, the “PBM E-score” value was 0.428.
With CCGGGAAC the figure was 0.381.
Regarding GCGGATCC, the “PBM E-score” value was 0.301.
In the case of TCGGCAGA, the “PBM E-score” value turned out to be 0.41.
With ACGGAACG, the “PBM E-score” value is 0.327.
Regarding CCGAACAC, the “PBM E-score” value is 0.372.
For GCACTTAC the value was 0.0807; for GACGAGGC, -0.0506.
Consider ACGTTTGC, for which the “PBM E-score” value is -0.11.
In the case of CGCATCCC, the “PBM E-score” value is -0.0101.
With AGCCGAGC the figure was 0.448; with CAGTTCGG, 0.409; with GTGCCAGA, -0.31.
With AACCGACA the figure was 0.286; with CTCCTGGC, -0.113.
For CGCCCGAA the value was 0.293.
For ACCCGAGC, the “PBM E-score” value was 0.468.
In the case of CGCACCAC, the “PBM E-score” value was -0.0216.
Take GCGGGTCA: the “PBM E-score” value is 0.0978.
In the case of TGTCGTAA, the “PBM E-score” value was -0.215.
Take ACCGGAGG: the “PBM E-score” value amounted to 0.228.
In the case of CAATTTAA, the “PBM E-score” value is -0.105.
With GGTCCCGA, the “PBM E-score” value worked out at 0.39.
As to ACGAGCCA, the “PBM E-score” value was -0.307.
Consider CTCGAGAG, for which the “PBM E-score” value was -0.201.
Consider GTGGGAAC, for which the “PBM E-score” value was -0.102.
For TCGGCTAA the value was 0.455; for ATGGGCTA, -0.084.
With GAAACGTC the figure was 0.0218; with GTTCCGTA, 0.314; with ACTGCCCG, 0.123.
For ATGGCGTC the value was -0.158.
AGGGTAAA: the “PBM E-score” value was 0.0281.
For ACACCCGG the value was 0.331; for CCCGGATA, 0.429.
For CCGAACCG, the “PBM E-score” value was 0.447.
As to CTGCCGAA, the “PBM E-score” value was found to be 0.411.
As for CTCGGAAG, the “PBM E-score” value was determined as 0.48.
As to CGGATATA, the “PBM E-score” value was 0.452.
With AATCAATA the figure was -0.0212.
